According to the supplement of paper PMC6555819:

These sequences were tested on VDR:RXRa (NR concentration 270 nM, RXRa partner concentration 90 nM) (assay: PBM binding z-score (relative to random genomic background probes); higher = stronger binding; sequences stand for … in GC…GCGATTGACAGCGTAGAATGAAGG).
Description: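 Protein-binding microarray (Agilent 4x180K custom design, double-stranded 60-nt probes: 5' GC cap, 34-nt variable region, 24-nt constant primer region; full probe sequence given). Purified or IVT nuclear receptor:RXRα heterodimers (3:1 NR:RXRα, mostly 270:90 nM) or homodimers were incubated for 1 h in PBS with 2% milk and no ligand, then detected with Alexa488 antibodies. Fluorescence from o1-orientation probes (~5 replicates averaged) was converted to z-scores against 500 random hg19 background probes. Variable regions are seed direct-repeat (DR0–DR5) sites, all their single-nucleotide variants and half-site ablations.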

Row | Sequence | PBM binding z-score
1 | ATCACTAGGTAAGACTCAGTTCAGTGAAGAACGC | 0.53
2 | CCTTACGGGTCGCGAGGTTATAGCACGACGAGCG | 2.88
3 | ACGGACAGGTGAGTGAAGGTAACTCAGCTGGACG | -0.381
4 | CCTACTTGGCCAAAAAGGTCATTGATGCCGATAA | 4.82
5 | TCATATAGGTATACAGGTGAAAGTCCGTAAGTTA | 1.07
6 | TTACGAAGGTGAAGGTCGTTGATCCCTCTGTAGA | 1.39
7 | TAGCCTAGTTCATTGGGCCAGTATAGTACGCATC | 1.17
8 | CCTTACGGGTCACTCCCGGTTATAGCATCGGAGT | 3.03
9 | TCTAGTTGGTCAAAGGTCACATACTCGAAATGCG | 5.02
10 | CGTCAAAGTACAAGGTAACGTAACAGAAAGCAGC | 0.215
11 | TAGCCTAGGTCATTCAGGGGCCAGTATTGAAAGC | 3.18
12 | GCTCGGAGGACAAGGTCAGAGGTTTGTCCGTAGA | 1.81
13 | ACTATTAGTTGAAACGAGGGCAACCGATAGGTTG | 1.63
14 | CCTTACGGGTCAATCCAGGTTATAGCATCGGAGT | 4.64
15 | ATATGTAGGTTATCGGGTCATTCGGTTTGCGCAT | 5.19
16 | CCAGACAGGTGAGAAGTTAACTCAGCCTCGATTA | -0.0797
17 | TGTCAAAGTTCAAAGCTAACGTAAGTATCCACAC | 4.16
18 | TCTTGTAGACCAAAGGTTAAGAAAGCCGAAGCCT | 0.807
19 | TAGCCTAGCTCATGGGCCAGTATACCACGCGAAC | -0.717
20 | ATCTCTAGGTAAAGATAGTTCAATGAATGCAAAT | 1.61

Row | Sequence | PBM binding z-score
21 | TTACCATGGTGAAGGTCGTTGATCCCTCTGTAGA | 0.949
22 | CCGACTGGGGCAAGGGTACCATAACGCACAGCCA | -0.346
23 | GCTATTAGTTCAAAGGGCAACCGAATGATTCTCG | 2.63
24 | TCTAGCAGGCCAGAGGGTCAGTCAAGAGGTACGG | 0.113
25 | CCTCGGAGGACAACAGGAGGTCACAGCTGCCAGA | 3.53
26 | CCGGCTAGGTCAATGGTCAGCTAAAGCAGCTCGC | 0.907
27 | CAAACTAGGTCACGAAAGGTCAAAGGCGAATGAC | 6.79
28 | CCTTACGGGTCAAGGTTATTGCACGGGTGGTACG | 3.42
29 | TCTAGTTGGTCACGGAGGTTACACACGACGGGTA | 3.16
30 | TTACCAAGGTGAAGGTCGTTGAACCCTCTGTAGA | 3.04
31 | CCAGACAGGTGAAAGGCAACTCAGTCTGGTACGC | -0.108
32 | AGAATCAGGTTACCAAAGATCAGGGAAACGCTTG | -0.0357
33 | TGAATGTGGTTATAAGATCAGGGAACGTTGCAAA | 0.157
34 | GTACCAAGGTGAATAGGTCGTTGAGGAGTAGGCG | 0.845
35 | CCTTATGGGTCAAGGTTATAGCACGGGTGGTACG | 2.45
36 | CCTGCCAGGTCATGGTCAGCTAATCTACAGTATG | 2.65
37 | TTACCAAGGTGAGGTGAGGTCGTTGATCCAACTC | 4.3
38 | CGAACGTGGGCATGAGTTGATAGCAAATGCCGAT | -0.7
39 | ATCGAAAGGTCGAAGTGAGTATAGAGAAAGGGAA | 2.7
40 | ACAGACAGGTGATGAAGGTAACTCTGGCTATCAT | 0.00307
